Assay results from PubChem BioAssay.
The source made the active and inactive calls.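 The calls were made as follows, unless noted: active = fluorescence slope higher than the sample average by over 3 SD (cut at about -0.22 in these data, passing the limit was not always enough); inactive = the rest.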

Legend:
[1] = inhibitors of TNFa-induced NFkB p65 translocation, primary screen, imaging, HUVEC, MLSMR starter and 10KST1 sets (AID 438;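 active = inhibition above 20% together with a positive visual image hit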;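 also: compound added about 3h40 before a 20 min TNFalpha stimulation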;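 as to inhibition: signal is the nuclear over cytoplasmic p65 intensity ratio per well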); conditions: HUVEC TNFa-induced p65 nuclear translocation; cell count: measured here: nuclei count (cytotoxicity indicator), at 2.08 µM; inhibition: at 2 µM, stronger effect = higher value, 0% TNFa-plus-vehicle, 100% no-TNFa wells
[2] = reduction of polyQ htt aggregates in cells – imaging, exon1htt(103Q)mCFP cells, high-content imaging, primary screen (AID 483;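 active = visual image review flags a hit and inhibition of aggregation exceeds 20%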;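 also: compound exposure lasted 3 days before fixation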;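 as to nuclei count: percent of the per-plate median nuclei count of sample wells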); conditions: exon1htt(103Q)mCFP cell line, aggregate imaging, at 2 µM; inhibition of aggregation: stronger effect = higher value; nuclei count: measured here: cell count, toxicity
[3] = endothelial E-selectin expression blockers – imaging, HUVEC, immunofluorescence, MLSMR starter and 10KST1 sets, primary screen (AID 487;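 active = visually confirmed hit in the image check and inhibition above 20%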;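 as to inhibition: signal is fraction of cell area covered by stained E-selectin grains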;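 as to nuclei count: 100% = median nuclei count of all wells on the same plate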); conditions: HUVEC TNFalpha-induced E-selectin immunofluorescence imaging, at 2 µM; inhibition: stronger effect = higher value; nuclei count: measured here: cell number, toxicity
[4] = target: Voltage-gated potassium channel subunit beta-2 (Rattus norvegicus) (UniProt P62483); assay: inhibitors of rat Kvbeta2 reductase activity – biochemical, NADPH fluorescence, primary screen (AID 622); conditions: recombinant KvBeta, 4-cyanobenzaldehyde reduction, at 10 µM, stronger effect = higher value;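 also: slope of raw intensity against log time taken from 70 to 1610 s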
Voltage-gated potassium channel subunit beta-2 (Rattus norvegicus), sequence (P62483 whole entry, looked up): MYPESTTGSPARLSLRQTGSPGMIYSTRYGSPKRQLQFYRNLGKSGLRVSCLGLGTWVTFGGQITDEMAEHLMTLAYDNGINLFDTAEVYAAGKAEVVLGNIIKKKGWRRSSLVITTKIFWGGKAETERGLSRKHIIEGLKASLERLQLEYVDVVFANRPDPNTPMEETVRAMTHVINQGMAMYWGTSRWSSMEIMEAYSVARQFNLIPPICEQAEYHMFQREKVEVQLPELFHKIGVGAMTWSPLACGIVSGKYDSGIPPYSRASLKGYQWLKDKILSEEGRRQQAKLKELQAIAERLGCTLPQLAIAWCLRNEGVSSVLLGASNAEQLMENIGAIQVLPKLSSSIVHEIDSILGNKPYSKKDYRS

[5] = target: Voltage-gated potassium channel subunit beta-2 (Rattus norvegicus) (UniProt P62483); assay: enhancers of rat Kvbeta2 NADPH turnover – biochemical, NADPH fluorescence, primary screen (AID 623;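 active = NADPH fluorescence slope more negative than the mean of all samples by about 3 SD, 99.7% confidence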;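 also: fluorescence intensity change per second fitted from 20 to 320 s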); conditions: Recombinant KvBeta, NADPH fluorescence decrease slope, 10 min; at 10 µM; stronger effect = lower value
[6] = target: Alpha-2C adrenergic receptor (Homo sapiens) (UniProt P18825); assay: compounds altering alpha2C-coupled GIRK flux – cell-based, HEK293 alpha2C/GIRK1/2, thallium flux, primary screen (AID 624;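 active = fluorescence slope after compound addition differing from the mean of all screened samples at 99.7% confidence, in either direction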;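 also: slope of fluorescence ratio to pre-addition baseline per second over 15 to 24 s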); conditions: thallium flux BTC fluorescence, at 10 µM, actives lie on both sides
Alpha-2C adrenergic receptor (Homo sapiens), sequence (P18825 whole entry, looked up): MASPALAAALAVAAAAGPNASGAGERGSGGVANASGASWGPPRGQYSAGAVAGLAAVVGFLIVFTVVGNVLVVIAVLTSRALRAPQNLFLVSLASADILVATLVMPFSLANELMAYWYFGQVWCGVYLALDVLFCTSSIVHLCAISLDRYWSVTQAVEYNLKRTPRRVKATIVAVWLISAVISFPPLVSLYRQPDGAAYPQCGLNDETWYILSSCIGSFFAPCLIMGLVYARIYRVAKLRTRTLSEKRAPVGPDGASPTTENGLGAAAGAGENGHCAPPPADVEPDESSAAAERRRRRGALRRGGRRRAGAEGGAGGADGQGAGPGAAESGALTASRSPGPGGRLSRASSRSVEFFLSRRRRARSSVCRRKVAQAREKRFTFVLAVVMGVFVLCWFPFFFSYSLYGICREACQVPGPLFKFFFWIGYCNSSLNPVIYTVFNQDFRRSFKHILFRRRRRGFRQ

[7] = blockers of RIG-like receptor reporter activation – cell-based, Sendai virus stimulus, luciferase, 10K MLSCN set, TLR/RLR signaling modifier project, primary screen (AID 602276;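 active = inhibition at or above 50% at 10 µM; inactive = inhibition below 50%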;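 also: firefly luciferase from ISG56 promoter only with Renilla not read in this screen; 0% = Sendai virus plus DMSO and 100% = medium plus DMSO without virus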); conditions: HEK293 RL24 IRF3 luciferase reporter, at 10 µM, stronger effect = higher value
[8] = TLR3 IRF3 reporter activation blockers – cell-based, poly I:C stimulus, luciferase, 10K MLSCN set, primary screen (AID 602277;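 active = inhibition of the reporter signal at or above 50%; inactive = inhibition below 50%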); conditions: HEK293-TLR3 RL24 IRF3 luciferase reporter, at 10 µM, stronger effect = higher value

SMILES	cell count [1]	inhibition [1]	inhibition of aggregation [2]	nuclei count [2] [%]	inhibition [3]	nuclei count [3] [%]	fluorescence slope [4]	NADPH fluorescence slope [5]	slope [6]	inhibition [7]	inhibition [8]
CC(=O)c1sc(NC(=O)C2COc3ccccc3O2)nc1C (stereo not drawn)	604	-0.3% (inactive)	24.9% (inactive)	87.8	19.7% (inactive)	104	-0.586 (inactive)	-2.4e-05 (inactive)	0.00774 (inactive)	15.8% (inactive)	-48.7% (inactive)
CCCc1cc(=O)[nH]c(/N=C(\N)Nc2ccccc2)n1	826	3.6% (inactive)	-12.7% (inactive)	94.3	-95.3% (inactive)	138	-0.431 (inactive)	-2.5e-05 (inactive)	0.0048 (inactive)	12.3% (inactive)	16.6% (inactive)
O=C(NCCN1C(=O)C2C3C=CC(C3)C2C1=O)Nc1ccccn1 (stereo not drawn)	635	0.8% (inactive)	12.9% (inactive)	72.4	-12.9% (inactive)	108	-0.603 (inactive)	1.9e-05 (inactive)	0.00714 (inactive)	7.16% (inactive)	16.9% (inactive)
Cc1occc1-c1nnc(SCC(=O)N2CCc3ccccc32)o1	679	-1.9% (inactive)	2.9% (inactive)	73.2	-7.2% (inactive)	106	-0.478 (inactive)	2.9e-05 (inactive)	0.00881 (inactive)	5.8% (inactive)	5.93% (inactive)
CCN(CC)CCCn1c(=S)[nH]c2cc(Cl)ccc2c1=O	353	-0.2% (inactive)	7.4% (inactive)	100	6.9% (inactive)	97.4	-0.514 (inactive)	-0.000206 (active)	0.00373 (inactive)	12.1% (inactive)	21.3% (inactive)
Cc1ccc2c(c1C)NC(=O)C2(O)CC(=O)c1ccc2c(c1)OCO2 (stereo not drawn)	788	0.6% (inactive)	34.5% (inactive)	96.2	-44% (inactive)	110	-0.472 (inactive)	-5.3e-05 (inactive)	0.00591 (inactive)	11.2% (inactive)	25.3% (inactive)
CCOC(=O)c1c(N)sn(-c2ccccc2)c1=S	441	-9.2% (inactive)	5.4% (inactive)	114	-55.1% (inactive)	112	-0.37 (inactive)	-5.3e-05 (inactive)	0.00599 (inactive)	15.3% (inactive)	20% (inactive)
CCn1cc(C2Nc3ccccc3C(=O)N2O)c(C)n1 (stereo not drawn)	428	8.8% (inactive)	-27.6% (inactive)	112	-66.4% (inactive)	104	-0.301 (inactive)	-4.1e-05 (inactive)	0.0057 (inactive)	-41.1% (inactive)	-70.4% (inactive)
O=C(O)c1ccc2c3c(ncnc13)-c1ccccc1C2=O	336	-10.1% (inactive)	-50.8% (inactive)	9.6	-34.1% (inactive)	93	-0.155 (inactive)	-4.9e-06 (inactive)	0.0028 (inactive)	18.4% (inactive)	26.7% (inactive)
COc1cc(C(=O)N2CCN(c3cc(Cl)ccc3Cl)CC2)cc(OC)c1OC	630	-6.1% (inactive)	1% (inactive)	34.1	-62.3% (inactive)	98.9	-0.425 (inactive)	-7.3e-05 (inactive)	0.00499 (inactive)	12% (inactive)	78.9% (active)
COc1ccc(S(=O)(=O)n2nc(OC(=O)c3ccc(C)cc3)cc2N)cc1	566	-19.6% (inactive)	-9.1% (inactive)	106	-31% (inactive)	144	-0.337 (inactive)	-1.2e-06 (inactive)	0.00323 (inactive)	14% (inactive)	19.2% (inactive)
Cc1cc(C)n(CCc2nc(-c3cccs3)cs2)n1	587	-10.1% (inactive)	-5.8% (inactive)	98.6	-52.1% (inactive)	112	-0.603 (inactive)	-5.2e-07 (inactive)	0.00641 (inactive)	-6.14% (inactive)	-42.1% (inactive)
CC1(C)CC(=O)CC(C2(O)C(=O)N(Cc3ccccc3)c3ccccc32)O1 (stereo not drawn)	500	-2.4% (inactive)	-3.9% (inactive)	82.2	-9.4% (inactive)	120	-0.548 (inactive)	1.3e-05 (inactive)	0.00527 (inactive)	-9.58% (inactive)	-5.31% (inactive)
O=C(c1ccc(Cl)cc1)N1CCCCC(Sc2nnc(-c3ccc4c(c3)OCO4)o2)C1=O (stereo not drawn)	505	-13.7% (inactive)	14.1% (inactive)	93.7	-71.6% (inactive)	145	-0.624 (inactive)	-3.6e-05 (inactive)	0.00978 (inactive)	-180% (inactive)	92% (active)
Cc1ccc(C2C(C(=O)c3sc(C)nc3C)=C(O)C(=O)N2CCN(C)C)o1 (stereo not drawn)	387	-7.6% (inactive)	-12.7% (inactive)	107	-161% (inactive)	127	-0.351 (inactive)	-4.5e-05 (inactive)	0.00504 (inactive)	7.21% (inactive)	6.57% (inactive)
CC(=O)c1c(C)nn(C(C)CC(=O)O)c1C (stereo not drawn)	784	-12.6% (inactive)	5.2% (inactive)	114	-27.1% (inactive)	99	-0.509 (inactive)	-2.6e-05 (inactive)	0.00713 (inactive)	8.2% (inactive)	19.7% (inactive)
Cc1cc(Cl)cc2c1NC(=O)[C@]21[C@@H]2C(=O)N(Cc3ccccc3)C(=O)[C@@H]2[C@@H]2CCCN21	556	-18.1% (inactive)	-7.5% (inactive)	115	-65.1% (inactive)	107	-0.619 (inactive)	-3.2e-05 (inactive)	0.00523 (inactive)	15.5% (inactive)	27.9% (inactive)
Cc1cc(C)c2c(n1)nn1c(N3CCN(c4cccc(Cl)c4)CC3)cc(C)nc21	458	-7.1% (inactive)	3.7% (inactive)	97.9	-60.1% (inactive)	130	-0.303 (inactive)	1.1e-05 (inactive)	0.00567 (inactive)	9.81% (inactive)	21.4% (inactive)
CCN(CC)S(=O)(=O)c1ccc2oc(C(=O)N3CCOCC3)c(C)c2c1	638	-12% (inactive)	5.2% (inactive)	107	-96.2% (inactive)	92.5	-0.543 (inactive)	-2.8e-06 (inactive)	0.00418 (inactive)	-1.83% (inactive)	2.02% (inactive)
COc1ccc(N2CCN(C(=O)Cc3ccc(-n4c(=O)[nH]c5ccccc5c4=O)cc3)CC2)cc1	660	-5.8% (inactive)	-41.3% (inactive)	96.7	-103% (inactive)	103	-0.483 (inactive)	1.9e-05 (inactive)	0.00662 (inactive)	7.13% (inactive)	-1.38% (inactive)
CCCCNC(=O)Cn1c(=O)n(C)c2ccccc21	600	6.9% (inactive)	-14.7% (inactive)	111	35.9% (inactive)	103	-0.549 (inactive)	-6.8e-06 (inactive)	0.00707 (inactive)	9.9% (inactive)	30% (inactive)
CC(=O)NC(Cc1c[nH]c2ccccc12)C(=O)OCC(=O)Nc1cc(C)on1 (stereo not drawn)	505	9.6% (inactive)	0.7% (inactive)	110	-0.6% (inactive)	97.6	-0.376 (inactive)	1.5e-05 (inactive)	0.00598 (inactive)	-5.34% (inactive)	8.03% (inactive)
O=C1CCc2cc(S(=O)(=O)N3CCC(C(=O)NCc4ccccn4)CC3)ccc2N1	599	0% (inactive)	32.3% (inactive)	115	-26.3% (inactive)	110	-0.578 (inactive)	1.3e-05 (inactive)	0.00666 (inactive)	13.9% (inactive)	14.7% (inactive)
O=C(CSc1ncnc2c1cnn2-c1ccccc1)Nc1ccccc1	316	2.4% (inactive)	8.4% (inactive)	106	-42% (inactive)	115	-0.493 (inactive)	-1.4e-05 (inactive)	0.00569 (inactive)	13.5% (inactive)	23.8% (inactive)
Cn1c(=O)[nH]c(=O)c2c1nc(NCCCn1ccnc1)n2Cc1cccc(Br)c1	663	-12.9% (inactive)	8.6% (inactive)	68.9	-53.6% (inactive)	112	-0.403 (inactive)	-2.8e-05 (inactive)	0.006 (inactive)	16.8% (inactive)	26.1% (inactive)
Cc1nc2ncnn2c(C)c1CCC(=O)NCCCN1CCN(c2cccc(Cl)c2)CC1	352	-2% (inactive)	-0.5% (inactive)	99.1	-40.4% (inactive)	107	-0.505 (inactive)	-5.1e-05 (inactive)	0.0065 (inactive)	4.7% (inactive)	16.9% (inactive)
Cc1occc1C(=O)N1CCN(Cc2ccccc2)CC1	661	-9% (inactive)	8.8% (inactive)	75.8	-40.1% (inactive)	104	-0.483 (inactive)	-3.8e-05 (inactive)	0.00745 (inactive)	7.4% (inactive)	34.1% (inactive)
CCOc1ccc(NC(=O)C2CC(=O)N(C(C)C)C2)cc1 (stereo not drawn)	346	-0.5% (inactive)	11.8% (inactive)	91.8	-32.2% (inactive)	96.8	-0.623 (inactive)	4.4e-05 (inactive)	0.00445 (inactive)	11% (inactive)	12.4% (inactive)
